HT1080-NT tox: kills 2HG-producing HT-1080-NT fibrosarcoma cells | HT-1080-NT fibrosarcoma viability, CellTiter-Glo ATP luminescence, 48 h | Potency, µM (top dose mostly 46.1 µM), inactives show top-dose activity, negative = less viability, usual class: cytotoxic | hit rate 1.6% among 360,000 | AID 686970;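 further: NT is the 2HG producing partner of a matched IDH1 knockdown line; potency means the concentration at half of the fitted maximal effect; 0% = DMSO-treated cells and -100% = media-only wells without cells; nearly all actives have a fitted effect of over 55% in size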
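HT-1080-NT; 750 cells/well; 5% FBS RPMI; 48 h compound, 37 degrees C; CellTiter-Glo luminescence; curve fitting and curve-class assignment.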
KB-3-1 cytotox: kills parental KB-3-1 adenocarcinoma cells; KB-3-1 viability, CellTiter-Glo ATP luminescence, 72 h; Potency, µM (highest dose often 46.1 µM), usual class: cytotoxic; hit rate 1.4% among 400,000; further: potency means the concentration at half of the fitted maximal effect; nearly all actives have a fitted effect of over 60% in size
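Cytotoxicity in the drug-sensitive parental line KB-3-1 was scored as loss of CellTiter-Glo luminescence following 72 h incubation with compound. Values come from curve fitting of normalized concentration-response data.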
HT1080 IDH1KD tx: HT-1080 IDH1 knockdown cell toxicity (counter line) | HT-1080 IDH1 knockdown viability, ATP luminescence, 48 h | Potency, µM (series often up to 46.1 µM), inactives show at the highest dose activity, negative = toxicity, usual class: cytotoxic | hit rate 2% among 360,000;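 further: potency means the concentration at half of the fitted maximal effect; 0% = DMSO wells and -100% = cell-free medium wells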
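CellTiter-Glo luminescence after 48 h compound exposure at 37 degrees C of IDH1-knockdown HT-1080 cells in 5% FBS RPMI. %Activity scaled between DMSO wells and cell-free media wells, with curves fitted and assigned curve classes.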
KB-V1 MDR tox: KB-V1 MDR subline cytotoxicity; Potency, µM (series often up to 46.1 µM), hits mostly cytotoxic; AID 1347076; hit rate 3.4% among 400,000; KB-V1 MDR cells viability, CellTiter-Glo, 72 h; further: potency means the concentration at half of the fitted maximal effect; nearly all actives have a fitted effect of over 60% in size
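In this primary screen, KB-V1 cells overexpressing P-gp are incubated with library compounds (lowest to highest concentration) for 72 h at 37 degrees C before a luminescent ATP viability read.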
IL1B secr inh: inhibitors of inflammasome signaling (IL-1 beta secretion); hit rate 4.7% among 360,000; AID 743279; activity change, % at 57.5 µM; THP-1 LPS/ATP IL-1B secretion, AlphaLISA, 16 h; active compounds read low; in the data active means activity change below about -50%; inconclusive means mostly about -30% to -49%
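THP-1 cells pretreated 1 hr with compounds (up to 57.5 uM final), then stimulated with LPS (250 ng/mL final) plus ATP (1.25 mM final); secreted IL-1B measured by AlphaLISA after 16 hr, decreased signal indicating inhibition.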
Starred values were filed as active, the others as inactive; i = inactive; u = inconclusive; x = not tested or not shown; ! = not active in a repeat; [ ] = dose if it differs, or a comment. Rows were chosen to be rich in hits. Some 8.8% of all compounds tested hit in one or more screens of this group. Unless noted, the call rests on the fitted dose curve; in most records, active means well fitted curve in the direction sought with a large enough effect; inconclusive means small, poorly fitted or top-dose-only effect, or another doubt; inactive means no such curve, though single readings can be large; an effect the other way counts as inactive or inconclusive. Unless noted, on the % scale 0 is the no-effect control and ±100 the full control effect.

SMILES	HT1080-NT tox	KB-3-1 cytotox	HT1080 IDH1KD tx	KB-V1 MDR tox	IL1B secr inh
O=C(CCNC(=O)c1ccc(Br)cc1)Nc1ccccc1N1CCCCC1	-13%	i	-19%	i	-80*
C=C(C)COc1ccc(-c2[nH]ncc2-c2ccc(OC)c(OC)c2)c(O)c1	7.3µM*	1.6µM*	4.6µM*	1.3µM*	-19
CC(C)NC(=O)c1ccccc1-c1ccccc1	5%	i	6%	i	41
CC1(C)Cc2ccccc2C(COc2ccccc2)=N1	-12%	i	0%	i	-73*
COc1ccc(/C=N/OCC(=O)N2CC3(C)CC2CC(C)(C)C3)cc1OC (stereo not drawn)	-12%	i	0%	16µM*	-26
O=C(Oc1ccc2c(c1)OCC2=O)c1ccc(Cl)cc1	7%	i	20%	i	-7
COc1cc(/C=N/NC(=S)Nc2cccc(S(=O)(=O)N(C)C)c2)ccc1O	-18%	i	0%	i	-98*
Cc1ccccc1S(=O)(=O)N(C)C[C@@H]1OCc2cn(nn2)CCCC(=O)N([C@H](C)CO)C[C@H]1C	0%	i	8%	i	9
Cc1ccc(NC(=O)COc2ccc(Cl)cc2Cl)cc1S(=O)(=O)N1CCOCC1	-9%	i	-22%	u	-57*
O=C1c2ccccc2C(=O)C12OC2c1ccc(Cl)cc1Cl (stereo not drawn)	21µM*	u	u	u	-101*
CCCN(c1c(C)n(C)n(-c2ccccc2)c1=O)S(=O)(=O)c1ccc(C)cc1	x	i	x	i	x
O=C(Nc1ccc(Cl)c(Cl)c1)C1CC(=O)N(c2ccc(Br)cc2)C1 (stereo not drawn)	u	i	-26%[9.24 µM]	i	-60*
Cc1ccc(S(=O)(=O)c2nc(-c3ccccc3Cl)oc2N(C)C)cc1	u	18µM*	u	10µM*	34
O=C(c1ccc(Cl)cc1)c1oc2ccccc2c1CS(=O)c1ccc(Cl)cc1 (stereo not drawn)	24%	i	1%	21µM*	-10
O=C(Nc1cccc(S(=O)(=O)N2CCOCC2)c1)C1COc2ccccc2O1 (stereo not drawn)	2%	i	12%	i	-4
CCCCOc1ccc(C2C(=O)N(C3CCCCC3)CC(=O)N2CC2CCCO2)cc1 (stereo not drawn)	-5%	i	2%	i	-15
Cc1cccc(C(=O)Nc2ccc(C(=O)N/N=C/c3ccc4c(c3)OCO4)cc2)c1	u	u	-25%	u	9
Brc1cc2c(cc1C1Nc3ccccc3C3C=CCC31)OCO2 (stereo not drawn)	-2%	u	0%	u	0
CCCN(CCC)C(=O)CSc1nc2n[nH]c(C)c2c(=N)n1-c1ccc(OCC)cc1	-21%	u	u	u	-5
O=C(CN1CCCc2ccccc21)Nc1cccc(S(=O)(=O)N2CCCC2)c1	2%	i	0%	u	20
Cc1cc(C)nc(/N=C(\N)Nc2cccc([N+](=O)[O-])c2)n1	4%	i	-2%	i	-97*
O=C(CC1C(=O)NCCN1Cc1ccc(-c2ccccc2)cc1)NCC1CC1 (stereo not drawn)	-4%	i	-8%	u	-54*
CCOc1ccccc1NC(=O)Cn1c(=O)ccc2cc(S(=O)(=O)N3CCCC3)ccc21	x	i	x	i	x
O=C(CSc1nnc(Cc2ccccc2)o1)N1CCc2ccccc21	-8%	u	-23%	i	32
COc1ccc(-n2c(COc3ccc(Cl)cc3)nnc2SCc2ccc(C#N)cc2)cc1	u	i	u	u	-12
SMILES	HT1080-NT tox	KB-3-1 cytotox	HT1080 IDH1KD tx	KB-V1 MDR tox	IL1B secr inh
CCN(C(=O)CSc1nc(-c2cccs2)nc2ccccc12)C1CCS(=O)(=O)C1 (stereo not drawn)	-9%	i	-7%	i	-93*
CC(C)C[C@H]1CN([C@@H](CC(C)C)CN2CCCC2CN2C(=S)NC[C@@H]2Cc2ccc(O)cc2)C(=S)N1CC1CCCCCC1 (stereo partly drawn)	5%	u	6%	u	u
CC(C)(CNC(=O)c1ccc(Br)o1)CNC(=O)c1ccc(Br)o1	16%	i	-1%	i	33
COc1ccc(Nc2ncnc3sc(-c4ccccc4)cc23)cc1OC	-12%	i	-11%	i	u
O=C(CC(c1ccccc1)c1ccccc1)Nc1ccc(Cl)cn1	u	u	15µM*	u	6
CCN(CC)Cc1cc2[nH]c3c4ccc(Cl)cc4ncc3c2cc1OC	22µM*!	i	u	i	-11
Cc1ccc(S(=O)(=O)N2CCCC2C(=O)N(C)Cc2cccs2)cc1 (stereo not drawn)	6%	i	12%	21µM*	5
COc1cccc(C2c3c(-c4cc(Cl)c(C)cc4O)n[nH]c3C(=O)N2Cc2cccnc2)c1 (stereo not drawn)	u	i	u	i	u
CC(=O)NS(=O)(=O)c1ccc(NC(=O)C(Sc2ccccc2)c2ccccc2)cc1 (stereo not drawn)	10%	i	5%	u	37
Cc1ccc2cc(CN(CCc3ccccc3)C(=S)NCCCN(C)C)c(=O)[nH]c2c1	26µM*	i	u	i	u
O=S(=O)(N(Cc1ccccc1)[C@@H](CO)Cc1ccccc1)N(Cc1ccccc1)[C@@H](CO)Cc1ccccc1	-24%	u	-5%	u	17
COc1ccccc1N(CC(=O)Nc1cc(C)cc(C)c1)S(C)(=O)=O	x	i	x	u	x
CCNc1nc(SCCOc2ccc(Cl)cc2Cl)nc(N(C)C)n1	0%	i	1%	i	0
O=C1NC[C@H](Cc2ccccc2)N(C[C@H]2CCCN2C[C@H](Cc2ccccc2)N2C[C@H](Cc3ccccc3)N(CC3CCCCC3)C(=O)C2=O)C1=O	u	i	u	i	-78*
O=C(NNC(=O)c1csc(N2CCOCC2)n1)c1ccc(Cl)nc1	3%	i	10%	i	-6
CC1(C(=O)N/N=C/c2ccc([N+](=O)[O-])o2)CC1(Br)Br (stereo not drawn)	u	u	u	18µM*	-90*
COc1ccc(Nc2cc(Nc3ccc(OC)cc3)ncn2)cc1	6%	i	7%	i	-2
Cc1cc(C)c(C#N)c(SCC(=O)c2ccc(Cl)cc2Cl)n1	u	i	u	i	-93*
